The results in this text go back to PubChem BioAssay.

Active and inactive are the calls of the source.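 How the source made its calls, unless noted: active means NADPH fluorescence slope more negative than the mean of all samples by about 3 SD, 99.7% confidence; inactive means the rest.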

The nature of assay [1]: inhibitors of TNFa-induced NFkB p65 translocation, primary screen, imaging, HUVEC, MLSMR starter and 10KST1 sets (AID 438;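 active means inhibition above 20% together with a positive visual image hit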;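 further: compound added about 3h40 before a 20 min TNFalpha stimulation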;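 on inhibition: signal is the nuclear over cytoplasmic p65 intensity ratio per well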). Conditions: HUVEC TNFa-induced p65 nuclear translocation; cell count: measured here: nuclei count (cytotoxicity indicator), at 2.08 µM; inhibition: at 2 µM, stronger effect = higher value, 0% TNFa-plus-vehicle, 100% no-TNFa wells.
Assay [2] in a line: inhibitors of mutant huntingtin aggregation, primary screen, imaging, exon1htt(103Q)mCFP cells, high-content imaging (AID 483;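 active means visual image review flags a hit and inhibition of aggregation exceeds 20%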;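 further: compound exposure lasted 3 days before fixation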;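 on nuclei count: percent of the per-plate median nuclei count of sample wells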). The following applies: exon1htt(103Q)mCFP cell line, aggregate imaging, at 2 µM; inhibition of aggregation: stronger effect = higher value; nuclei count: measured here: cell count, toxicity.
Assay [3] can be described thus: inhibitors of E-selectin induction by TNFa, primary screen, imaging, HUVEC, immunofluorescence, MLSMR starter and 10KST1 sets (AID 487;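 active means visually confirmed hit in the image check and inhibition above 20%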;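 on inhibition: signal is fraction of cell area covered by stained E-selectin grains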;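 on nuclei count: 100% = median nuclei count of all wells on the same plate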). Conditions: HUVEC TNFalpha-induced E-selectin immunofluorescence imaging, at 2 µM; inhibition: stronger effect = higher value; nuclei count: measured here: cell number, toxicity.
In assay [4] the target is Voltage-gated potassium channel subunit beta-2 (Rattus norvegicus) (UniProt P62483). Put plainly: KvBeta enzyme negative modulators, primary screen, biochemical, NADPH fluorescence (AID 622;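 active means fluorescence slope higher than the sample average by over 3 SD, cut at about -0.22 in these data, passing the limit was not always enough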;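 further: slope of raw intensity against log time taken from 70 to 1610 s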). The following applies: recombinant KvBeta, 4-cyanobenzaldehyde reduction, at 10 µM, stronger effect = higher value.
Sequence of Voltage-gated potassium channel subunit beta-2 (Rattus norvegicus) (P62483 whole entry, looked up): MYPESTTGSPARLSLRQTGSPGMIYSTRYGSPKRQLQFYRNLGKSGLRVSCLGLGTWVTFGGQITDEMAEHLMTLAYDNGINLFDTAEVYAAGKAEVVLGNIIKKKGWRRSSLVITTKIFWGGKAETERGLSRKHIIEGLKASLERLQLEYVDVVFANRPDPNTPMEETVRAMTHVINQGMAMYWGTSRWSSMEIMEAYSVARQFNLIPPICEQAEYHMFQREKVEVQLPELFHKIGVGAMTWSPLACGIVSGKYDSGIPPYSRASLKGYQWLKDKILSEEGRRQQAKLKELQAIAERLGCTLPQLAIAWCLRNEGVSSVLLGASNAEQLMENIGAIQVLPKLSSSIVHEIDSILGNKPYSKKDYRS
Assay [5] has the same target. Put plainly: KvBeta positive modulators, primary screen, biochemical, NADPH fluorescence (AID 623).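 Further: fluorescence intensity change per second fitted from 20 to 320 s.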 The following applies: Recombinant KvBeta, NADPH fluorescence decrease slope, 10 min; at 10 µM; stronger effect = lower value.
For assay [6], the target named is Alpha-2C adrenergic receptor (Homo sapiens) (UniProt P18825). The assay is described as follows: modulators of alpha2C/GIRK thallium flux, primary screen, cell-based, HEK293 alpha2C/GIRK1/2 (AID 624;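 active means fluorescence slope after compound addition differing from the mean of all screened samples at 99.7% confidence, in either direction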;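 further: slope of fluorescence ratio to pre-addition baseline per second over 15 to 24 s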). The following applies: thallium flux BTC fluorescence, at 10 µM, actives lie on both sides.
Sequence of Alpha-2C adrenergic receptor (Homo sapiens) (P18825 whole entry, looked up): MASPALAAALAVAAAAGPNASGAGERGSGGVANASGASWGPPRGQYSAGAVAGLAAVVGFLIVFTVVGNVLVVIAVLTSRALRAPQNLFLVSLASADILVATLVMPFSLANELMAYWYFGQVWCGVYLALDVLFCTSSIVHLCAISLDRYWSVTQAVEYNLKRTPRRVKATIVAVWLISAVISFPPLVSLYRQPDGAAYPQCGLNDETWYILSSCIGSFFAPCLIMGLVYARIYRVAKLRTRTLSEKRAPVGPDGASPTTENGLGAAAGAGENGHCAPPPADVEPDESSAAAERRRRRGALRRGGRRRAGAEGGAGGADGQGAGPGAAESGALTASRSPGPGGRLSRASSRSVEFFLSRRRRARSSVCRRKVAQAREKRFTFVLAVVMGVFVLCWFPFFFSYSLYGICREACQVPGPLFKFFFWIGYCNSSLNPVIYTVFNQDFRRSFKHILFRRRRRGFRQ
The nature of assay [7]: inhibitors of Sendai virus-induced IRF3 signaling, primary screen, TLR/RLR signaling modifier project, cell-based, Sendai virus stimulus, luciferase, 10K MLSCN set (AID 602276;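 active means inhibition at or above 50% at 10 µM; inactive means inhibition below 50%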;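 further: firefly luciferase from ISG56 promoter only with Renilla not read in this screen; 0% = Sendai virus plus DMSO and 100% = medium plus DMSO without virus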). Conditions: HEK293 RL24 IRF3 luciferase reporter, at 10 µM, stronger effect = higher value.
Assay [8] in a line: inhibitors of poly I:C-induced TLR3 signaling, primary screen, cell-based, poly I:C stimulus, luciferase, 10K MLSCN set (AID 602277;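 active means inhibition of the reporter signal at or above 50%; inactive means inhibition below 50%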). Conditions: HEK293-TLR3 RL24 IRF3 luciferase reporter, at 10 µM, stronger effect = higher value. In general terms: In a reporter assay the amount or activity of a reporter protein is the signal.

`CCOC(=O)CC12CN3CN(C1)CC(CC(=O)OCC)(C3)C2=O`: in assay [1], the cell count was found to be 596. Besides, the inhibition in assay [1] is -28.6% (inactive); in assay [3] it was -54.7% (inactive); in assay [7] it was -1.85% (inactive); in assay [8], 25.3% (inactive). Besides, the inhibition of aggregation in assay [2] is 7.3% (inactive). Also, the values for the nuclei count in assay [2] and in assay [3] were 83.7% and 110%, respectively. Also, the fluorescence slope in assay [4] is -0.497 (inactive). For the same compound, the NADPH fluorescence slope in assay [5] was -2.2e-05 (inactive). The slope in assay [6] is 0.00533 (inactive).

Regarding `COc1ccc(NC(=O)CS(=O)CC(=O)Nc2cc(Cl)ccc2OC)cc1` (centres undefined), the cell count in assay [1] came to 485. Further, the inhibition was 10.5% (inactive) in assay [1], -34.6% (inactive) in assay [3], 13.1% (inactive) in assay [7] and 28.4% (inactive) in assay [8]. The inhibition of aggregation in assay [2] is 5.3% (inactive). For the same compound, the nuclei count worked out at 71.7% in assay [2] and 96% in assay [3]. Also, the fluorescence slope in assay [4] is -0.362 (inactive). Moreover, the NADPH fluorescence slope in assay [5] is -6.2e-05 (inactive). The slope in assay [6] was 0.00691 (inactive).

With `Cc1nc2ccc(S(=O)(=O)NCC(=O)N3CCc4ccccc4C3)cc2s1`, the cell count in assay [1] was determined as 439. Besides, the inhibition in assay [1] was 2.7% (inactive); in assay [3], -4.9% (inactive); in assay [7], -4.3% (inactive); in assay [8], -28.9% (inactive). Moreover, in assay [2], the inhibition of aggregation is 1.5% (inactive). Besides, the nuclei count amounted to 91.2% in assay [2] and 119% in assay [3]. Besides, the fluorescence slope in assay [4] is -0.563 (inactive). Also, the NADPH fluorescence slope in assay [5] was 3.2e-05 (inactive). The slope in assay [6] was 0.00627 (inactive).

Take `CCOc1ccc(Cn2nnc(C(=O)NCc3ccc(OC)cc3)c2N)cc1`: the cell count in assay [1] was determined as 509. Further, the inhibition is -1.3% (inactive) in assay [1], -22.4% (inactive) in assay [3], 17.5% (inactive) in assay [7] and 30.1% (inactive) in assay [8]. Moreover, the inhibition of aggregation in assay [2] is 15.4% (inactive). The nuclei count in assay [2] turned out to be 72.5%; in assay [3], 100%. In addition, the fluorescence slope in assay [4] was -0.536 (inactive). Moreover, the NADPH fluorescence slope in assay [5] was -2.2e-06 (inactive). The slope in assay [6] was 0.00681 (inactive).

`CCn1cc(C(C)NC(=O)COc2ccc(Cl)cc2C)c(C)n1` (centres undefined): in assay [1], the cell count worked out at 713. For the same compound, the inhibition in assay [1] is -14.6% (inactive); in assay [3] it was -64.7% (inactive); in assay [7] it was 1.5% (inactive); in assay [8], 14.6% (inactive). Moreover, the inhibition of aggregation in assay [2] is 0.6% (inactive). The figures for the nuclei count in assay [2] and in assay [3] were 130% and 105%, respectively. In addition, the fluorescence slope in assay [4] is -0.404 (inactive). For the same compound, the NADPH fluorescence slope in assay [5] was -2.9e-05 (inactive). Further, the slope in assay [6] was 0.00313 (inactive).

Regarding `Cc1cn2c(-c3ccc(Cl)cc3)nnc2s1`, the cell count in assay [1] is 752. Moreover, the inhibition in assay [1] is -1.6% (inactive); in assay [3], -81% (inactive); in assay [7], 6.2% (inactive); in assay [8], 12.3% (inactive). In assay [2], the inhibition of aggregation was 17.6% (inactive). Also, the nuclei count in assay [2] was 98%; in assay [3] it was 109%. The fluorescence slope in assay [4] is -0.563 (inactive). The NADPH fluorescence slope in assay [5] is -4.1e-05 (inactive). In addition, in assay [6], the slope is 0.00702 (inactive).

Turning to `COc1cccc(NC(=O)N2CCCC2C(=O)NC(C)C)c1` (centres undefined), the cell count in assay [1] came out at 436. Besides, the inhibition in assay [1] was 1.5% (inactive); in assay [3], -49.5% (inactive); in assay [7] it was 10.9% (inactive); in assay [8], 13.7% (inactive). Further, the inhibition of aggregation in assay [2] is -4.5% (inactive). For the same compound, the figures for the nuclei count in assay [2] and in assay [3] were 121% and 114%, respectively. For the same compound, the fluorescence slope in assay [4] was -0.601 (inactive). The NADPH fluorescence slope in assay [5] is -2.2e-05 (inactive). In assay [6], the slope is 0.00309 (inactive).

For `O=C(Cn1ncc2c1-c1ccccc1OC2)N1CCc2ccccc21`, the cell count in assay [1] came out at 678. The inhibition in assay [1] was 4.4% (inactive); in assay [3], 4.3% (inactive); in assay [7], 5.8% (inactive); in assay [8], 1.51% (inactive). Besides, the inhibition of aggregation in assay [2] is 10.6% (inactive). For the same compound, the nuclei count in assay [2] turned out to be 84.5%; in assay [3], 108%. In addition, the fluorescence slope in assay [4] was -0.587 (inactive). Besides, in assay [5], the NADPH fluorescence slope is 6e-06 (inactive). The slope in assay [6] was 0.00757 (inactive).

`O=C(COC(=O)c1cc(-c2ccco2)nc2ccccc12)NCc1ccc2c(c1)OCO2`: in assay [1], the cell count was 349. For the same compound, the inhibition was -18.2% (inactive) in assay [1], 3.4% (inactive) in assay [3], 2.9% (inactive) in assay [7] and 11.8% (inactive) in assay [8]. Also, the inhibition of aggregation in assay [2] is -7.7% (inactive). In addition, the nuclei count in assay [2] was 54%; in assay [3], 108%. The fluorescence slope in assay [4] is -0.407 (inactive). In addition, the NADPH fluorescence slope in assay [5] was -1.1e-05 (inactive). Further, in assay [6], the slope was 0.00558 (inactive).

As to `O=S1(=O)CC(N2CCOCC2)c2ccccc21` (centres undefined), in assay [1], the cell count came to 644. For the same compound, the inhibition is -0.2% (inactive) in assay [1], -26.3% (inactive) in assay [3], 7.8% (inactive) in assay [7] and 12.8% (inactive) in assay [8]. Besides, the inhibition of aggregation in assay [2] was 8.1% (inactive). Besides, the nuclei count amounted to 95.1% in assay [2] and 112% in assay [3]. Besides, the fluorescence slope in assay [4] is -0.52 (inactive). Moreover, in assay [5], the NADPH fluorescence slope is -1.6e-05 (inactive). In addition, the slope in assay [6] was 0.00437 (inactive).

For the compound `CCOc1ccc(NC(=O)CN(C)CC(=O)NC2CCCc3ccccc32)cc1OCC` (centres undefined), the cell count in assay [1] was determined as 451. In addition, the inhibition is 14.9% (inactive) in assay [1], 10.8% (inactive) in assay [3], 8.91% (inactive) in assay [7] and 26.6% (inactive) in assay [8]. In assay [2], the inhibition of aggregation is -6.5% (inactive). Besides, the nuclei count in assay [2] amounted to 110%; in assay [3], 100%. The fluorescence slope in assay [4] was -0.288 (inactive). Also, the NADPH fluorescence slope in assay [5] is -1.1e-05 (inactive). In assay [6], the slope is 0.00604 (inactive).

`COc1cccc(-c2cc(C(=O)N3CCCCCC3)no2)c1`: the cell count in assay [1] is 519. Also, the inhibition was -11.6% (inactive) in assay [1], -44.3% (inactive) in assay [3], -24.6% (inactive) in assay [7] and -141% (inactive) in assay [8]. For the same compound, the inhibition of aggregation in assay [2] was -8.6% (inactive). Also, the values for the nuclei count in assay [2] and in assay [3] were 82.4% and 116%, respectively. For the same compound, in assay [4], the fluorescence slope was -0.522 (inactive). Besides, in assay [5], the NADPH fluorescence slope was -3.5e-05 (inactive). Also, the slope in assay [6] was 0.00692 (inactive).

`CCOn1c(=O)c(=O)n(OCc2ccccc2)c2ccccc21`: in assay [1], the cell count came to 355. Also, the inhibition in assay [1] is 0.3% (inactive); in assay [3], -32.9% (inactive); in assay [7], 19.9% (inactive); in assay [8] it was 25% (inactive). Further, the inhibition of aggregation in assay [2] is 13% (inactive). Moreover, the nuclei count worked out at 97.7% in assay [2] and 120% in assay [3]. In assay [4], the fluorescence slope is -0.345 (inactive). The NADPH fluorescence slope in assay [5] was -5.2e-05 (inactive). For the same compound, the slope in assay [6] is 0.00578 (inactive).

`CCOC(=O)C(NC(=O)Nc1ccccc1)(OCC)C(F)(F)F` (centres undefined): in assay [1], the cell count is 517. Also, the inhibition was -2.4% (inactive) in assay [1], 25% (inactive) in assay [3], 16.5% (inactive) in assay [7] and 30.2% (inactive) in assay [8]. The inhibition of aggregation in assay [2] is -2.5% (inactive). Besides, the nuclei count in assay [2] was found to be 97.9%; in assay [3], 89.1%. For the same compound, the fluorescence slope in assay [4] was -0.639 (inactive). The NADPH fluorescence slope in assay [5] was 1.8e-05 (inactive). Besides, the slope in assay [6] was 0.0106 (inactive).

What is called inhibition is the drop in the measured response relative to a control, in per cent.
